# Source: PubChem BioAssay (NCATS)
# Records with an inconclusive call do not appear. Values without a mark were called inactive. Active and inactive are the calls of the source. Calls come from the whole dose curve. Square brackets hold non-standard residues; d marks the D form. Peptide text beside a SMILES is read from it. ξ: configuration not given here. d(hArg(Et2)) = CCN=C(NCC)NCCCC[C@@H](N)C(=O)O; hArg(Et2) = CCN=C(NCC)NCCCC[C@H](N)C(=O)O; Phe(4-Cl) = N[C@@H](Cc1ccc(Cl)cc1)C(=O)O; ξ2Nal = NC(Cc1ccc2ccccc2c1)C(=O)O; 3Pal = N[C@@H](Cc1cccnc1)C(=O)O; ξP = O=C(O)C1CCCN1
# Experiment: Confirmatory qHTS to identify inhibitors of SARS-CoV-2 cell entry (AID 1645844); note: nearly all actives have a fitted effect of over 45% in size
# Conditions: SARS-CoV-2 pseudotyped particle cell entry, luciferase; series mostly up to 57.2 µM; activity, negative = inhibition: at the top concentration
# Excerpt: Assay Provider: Wei Zheng, Ph.D.
# National Center for Advancing Translational Sciences, National Institute of Health, Rockville, MD.
# SARS-CoV-2 spike protein, within the viral envelope, mediates viral attachment and infection of host cells. The SARS-CoV-2 spike protein specifically binds to the host receptor ACE2 (Angiotensin-converting enzyme 2). This interaction promotes endocytosis of the viral particle, additional events lead to viral-host cell membrane fusion and release of the viral contents, allowing viral replication.
# While SARS-CoV-2 requires BSL-3 facilities for live virus work, pseudotyped partices (PP) that incorporate SARS-CoV-2 spike proteins without replication elements could facilitate studies on viral entry mechanisms in a BSL-2 setting. This PP cell entry assay could also enable screening of small molecule compound libraries in BSL-2 setting to identify inhibitors of SARS-CoV-2 cell entry.
# SEQUENCE No. (e.g., 1, 2, 3, etc.); […] (e.g., Cells, Incubation, Reagent, etc.); VALUE and DESCRIPTION.
# 1. Cells. Seed 1500 HEK293-ACE2 cells (Expi293F with stable expression of human ACE2) in 2 uL/well media (DMEM, 10% FBS, 1x L-glutamine, 1x Pen/Strep, 1 ug/ml puromycin) in white 1536-well assay plates (Greiner #782073).
# 2. Incubation. Incubate at 37C with 5% CO2 overnight (~16 h).
# 3. Compounds. Dispense 23 nL/well compounds in DMSO via pin transfer.
# 4. Incubation. Incubate for 1 hr at 37C 5% CO2.
# 5. Reagent. Dispense 2 uL/well of SARS-CoV-2-S pseudotyped particles (PP). [a] PPs are produced with murine leukemia virus pseudotyping). [b] SARS-CoV-2-S is Wuhan-Hu-1 sequence (BEI #NR-52420) with C-terminal 19 amino acid truncation.
# 6. Centrifugation. […]
# 7. Incubation. Incubate at for 48 hr at 37C 5% CO2
# 8. Centrifugation. Remove supernatant with gentle centrifugation using a Blue Washer (BlueCat Bio).
# 9. Reagent. Dispense 4 uL/well of Bright-Glo Luciferase detection reagent (Promega #E2620).
# 10. Incubation. Incubate for 5 min at room temperature.
# 11. Detection. Read luminescence signal (Viewlux plate reader, PerkinElmer). Data was normalized with wells containing SARS-CoV-2-S PP as 100%, and wells containing bald PP (no fusion protein) as 0%.
# % is set by controls: 0 for no effect and ±100 for the full control effect; potency is the fitted concentration of half-maximal effect.
Compound,Potency,"activity, negative = inhibition"
CS(=O)(=O)c1ccc(-c2cnc(NCc3ccco3)n3cnnc23)cc1,27100 nM (active),–
C=C1C[C@H]2C=Nc3cc(OCCCOc4cc5c(cc4OC)C(=O)N4CC(=C)C[C@H]4C=N5)c(OC)cc3C(=O)N2C1,1.5 nM (active),–
O=C(Nc1ccnc(NC(=O)C2CC2)c1)c1c(Cl)cccc1Cl,1920 nM (active),–
CS(=O)(=O)N1CCC(NC(=O)c2[nH]ncc2NC(=O)c2c(Cl)cccc2Cl)CC1,34.1 nM (active),–
CC#CC(=O)N1CC[C@@H](n2c(=O)n(-c3ccc(Oc4ccccc4)cc3)c3c(N)ncnc32)C1,21500 nM (active),–
CCCCC(=O)OCC(=O)[C@]1(O)Cc2c(O)c3c(c(O)c2[C@@H](O[C@H]2C[C@H](NC(=O)C(F)(F)F)[C@H](O)[C@H](C)O2)C1)C(=O)c1c(OC)cccc1C3=O,857 nM (active),–
O=C(/C=C\n1cnc(-c2cc(C(F)(F)F)cc(C(F)(F)F)c2)n1)NNc1cnccn1,3040 nM (active),–
COc1cc([C@@H]2c3cc4c(cc3[C@@H](O[C@@H]3O[C@@H]5CO[C@@H](C)O[C@H]5[C@H](O)[C@H]3O)[C@H]3COC(=O)[C@H]23)OCO4)cc(OC)c1OP(=O)(O)O,541 nM (active),–
CC(=O)N1CCN(CCOc2ccc(C3CCN(C4=Nn5c(nnc5C(F)(F)F)CC4)CC3)cc2)CC1,19200 nM (active),–
Cc1cccc(/C=N/Nc2cc(N3CCOCC3)nc(OCCc3ccccn3)n2)c1,76.4 nM (active),–
COc1cccc2c1C(=O)c1c(O)c3c(c(O)c1C2=O)C[C@@](O)(/C(CO)=N/NC(=O)CCCCCN1C(=O)C=CC1=O)C[C@@H]3O[C@H]1C[C@H](N)[C@H](O)[C@H](C)O1,429 nM (active),–
C/C=C(\C)C(=O)N[C@@H](c1ccccc1)[C@@H](O)C(=O)O[C@H]1C[C@@]2(O)[C@@H](OC(=O)c3ccccc3)[C@@H]3[C@]4(OC(C)=O)CO[C@@H]4C[C@H](O)[C@@]3(C)C(=O)[C@H](OC(C)=O)C(=C1C)C2(C)C,4.3 nM (active),–
CCNC(=NCCCC[C@H](NC(=O)[C@H](CC(C)C)NC(=O)[C@@H](CCCCN=C(NCC)NCC)NC(=O)[C@@H](Cc1ccc(O)cc1)NC(=O)[C@@H](CO)NC(=O)[C@H](Cc1cccnc1)NC(=O)[C@H](Cc1ccc(Cl)cc1)NC(=O)C(Cc1ccc2ccccc2c1)NC(C)=O)C(=O)N1CCCC1C(=O)N[C@H](C)C(N)=O)NCC (stereo not given in full) (Ac-[ξ2Nal][Phe(4-Cl)][3Pal][dS][dY][d(hArg(Et2))]L[hArg(Et2)][ξP][dA]-NH2),1210 nM (active),–
Cc1c(N)nc(C(CC(N)=O)NCC(N)C(N)=O)nc1C(=O)NC(C(=O)NC(C)C(O)C(C)C(=O)NC(C(=O)NCCc1nc(-c2nc(C(=O)NCCCN[C@@H](C)c3ccccc3)cs2)cs1)C(C)O)C(O[C@@H]1O[C@@H](CO)[C@@H](O)[C@H](O)[C@@H]1O[C@H]1O[C@H](CO)[C@@H](O)[C@H](OC(N)=O)[C@@H]1O)c1cnc[nH]1 (stereo not given in full),21.5 nM (active),–
CN(C)CCN1C(=O)c2cccc3cc(NC(N)=O)cc(c23)C1=O,9610 nM (active),–
COc1ccc(N(C)c2nc(C)nc3ccccc23)cc1,6810 nM (active),–
O=C(Nc1cc(Oc2cc(F)c(NC(=O)C3(C(=O)Nc4ccc(F)cc4)CC3)cc2F)ccn1)C1CC1,21500 nM (active),–
O=C(c1ccc(Nc2nc(C3CC3)cn3c(-c4cn[nH]c4)cnc23)c(F)c1)N1CCOCC1,3410 nM (active),–
N#Cc1cccnc1N1CCN(C(=O)c2cccc(Cc3n[nH]c(=O)c4ccccc34)c2)CC1,68.1 nM (active),–
Nc1nc(Cl)nc2c1ncn2C1CC(O)C(CO)O1 (stereo not given),19200 nM (active),–

Compound,Potency,"activity, negative = inhibition"
O=c1c(-c2ccc(O)cc2)coc2c([C@@H]3O[C@H](CO)[C@@H](O)[C@H](O)[C@H]3O)c(O)ccc12,–,-17.3%
CC(CN(C)C)CN1c2ccccc2Sc2ccc(C(F)(F)F)cc21 (stereo not given),15200 nM (active),–
CC(C)n1c(=O)cc(N[C@@H](C)c2ccccc2)[nH]c1=O,–,-12.4%
CN1CC[C@H](CN2c3ccccc3Sc3ccccc32)C1,3410 nM (active),–
COc1cc([C@@H]2c3cc4c(cc3C(O[C@@H]3O[C@@H]5CO[C@@H](c6cccs6)OC5[C@H](O)[C@H]3O)C3COC(=O)[C@@H]32)OCO4)cc(OC)c1O (stereo not given in full),48.2 nM (active),–
C[C@H]1[C@H](OC(=O)CCC(=O)O)O[C@@H]2O[C@@]3(C)CC[C@H]4[C@H](C)CC[C@@H]1[C@@]24OO3,1360 nM (active),–
CC(C)c1cc(CNc2nc(Nc3cc(C4CC4)[nH]n3)cc(N3CCN(C)CC3)n2)on1,215 nM (active),–
C[C@H]1COCCN1c1cc(C2(S(=O)(=O)C3CC3)CC2)nc(-c2ccc(NC(=S)NCCO)cc2)n1,764 nM (active),–
COc1ccc(S(=O)(=O)N2CCc3cccc(-c4ccncc4)c32)cc1,961 nM (active),–
CCOc1ccc2c(c1)C(C)=CC(C)(C)N2,31200 nM (active),–
C=C(NC(=O)C(=C)NC(=O)c1csc(C2=N[C@H]3c4csc(n4)[C@H]4NC(=O)c5csc(n5)[C@H]([C@@](C)(O)[C@@H](C)O)NC(=O)[C@H]5CSC(=N5)C(=CC)NC(=O)[C@H]([C@@H](C)O)NC(=O)c5csc(n5)[C@]3(CC2)NC(=O)[C@H](C)NC(=O)C(=C)NC(=O)[C@H](C)NC(=O)[C@H](C(C)CC)N[C@@H]2C=Cc3c([C@H](C)O)cc(nc3[C@H]2O)C(=O)O[C@@H]4C)n1)C(N)=O (stereo not given in full),3410 nM (active),–
CO[C@H](C(=O)[C@@H](O)[C@@H](C)O)C1Cc2cc3cc(O[C@H]4C[C@@H](O[C@H]5C[C@@H](O)[C@H](O)[C@@H](C)O5)[C@@H](O)[C@@H](C)O4)c(C)c(O)c3c(O)c2C(=O)[C@H]1O[C@H]1C[C@@H](O[C@H]2C[C@@H](O[C@H]3C[C@](C)(O)[C@H](O)[C@@H](C)O3)[C@H](O)[C@@H](C)O2)[C@H](O)[C@@H](C)O1 (stereo not given in full),171 nM (active),–
Cc1c(N)nc([C@H](CC(N)=O)NC[C@@H](N)C(N)=O)nc1C(=O)N[C@H](C(=O)N[C@@H](C)[C@H](O)[C@@H](C)C(=O)N[C@@H](C(=O)NCCc1nc(-c2nc(C(=O)NCCC[S+](C)C)cs2)cs1)[C@@H](C)O)C(O[C@H]1O[C@H](CO)[C@H](O)[C@@H](O)[C@H]1O[C@H]1O[C@H](CO)[C@@H](O)[C@H](OC(N)=O)[C@@H]1O)c1cnc[nH]1 (stereo not given in full),34.1 nM (active),–
CC[C@]12C=CCN3CC[C@@]4(c5cc([C@@]6(C(=O)OC)C[C@H]7C[C@@H](C(C)(F)F)CN(Cc8c6[nH]c6ccccc86)C7)c(OC)cc5N(C)[C@H]4[C@@](O)(C(=O)OC)[C@@H]1OC(C)=O)[C@@H]32,359 nM (active),–
CCN(CCCOc1ccc2c(Nc3cc(CC(=O)Nc4cccc(F)c4)[nH]n3)ncnc2c1)CCOP(=O)(O)O,34.1 nM (active),–
CNCCCOc1cc(F)c(-c2c(Cl)nc3ncnn3c2N[C@@H](C)C(F)(F)F)c(F)c1,1210 nM (active),–
COc1cc(N2CCC(N3CCN(C)CC3)CC2)ccc1Nc1ncc(Cl)c(Nc2ccccc2P(C)(C)=O)n1,4820 nM (active),–
O=C(Nc1cccnc1)c1cc(-c2ccnc(F)c2)ccc1OCc1ccccc1,–,0%
CCN(CC)Cc1cc(Nc2ccnc3cc(Cl)ccc23)ccc1O,3830 nM (active),–
COCCNCc1ccc(-c2cc3nccc(Oc4ccc(NC(=S)NC(=O)Cc5ccc(F)cc5)cc4F)c3s2)nc1,3830 nM (active),–
